This note sets out measurements from PubChem BioAssay AID651844 (Broad Institute, 2012).

The nature of this assay: NIH/3T3 fibroblast cytotoxicity, dose response, cytotoxicity control, cell-based, dry powder samples (AID 651844). Conditions: NIH/3T3 viability, CellTiter-Glo ATP luminescence, 90 h; series mostly up to 16 µM.

Molecules are shown by their SMILES. Results with a measured potency or affinity are listed apart. Inconclusive results are not listed. Activity calls are given as the source filed them.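 Rule for the calls: active = every test run shows a luminescence drop with half-maximal concentration at most twice the top tested dose; inconclusive = test runs disagree, weak flat response, or unreliable curve fit; inactive = the rest.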

As for `CC(C)N1C[C@H](C)[C@@H](CN(C)C(=O)OC(C)(C)C)Oc2c(NC(=O)c3ccccc3)cccc2C1=O`, the outcome was inactive.

As for `CC(C)N1C[C@H](C)[C@@H](CN(C)Cc2ccccc2Cl)Oc2c(NC(=O)c3ccncc3)cccc2C1=O`, the outcome was inactive. On to `CC(C)N1C[C@H](C)[C@@H](CN(C)Cc2ccc(Cl)cc2)Oc2c(NC(=O)c3ccncc3)cccc2C1=O`, for which the result was inactive. For `C[C@H]1CN([C@@H](C)CO)C(=O)c2cccc(NC(=O)c3ccncc3)c2O[C@@H]1CN(C)Cc1ccncc1` the value was “inactive”.

`C[C@@H]1CN([C@@H](C)CO)C(=O)c2cccc(NC(=O)c3ccncc3)c2O[C@H]1CN(C)Cc1ccc(C(=O)O)cc1`: the compound was called inactive. For `CC(C)N1C[C@H](C)[C@@H](CN(C)C(=O)OC(C)(C)C)Oc2c(C#N)cccc2C1=O` the value was “inactive”.

As for `C[C@@H]1CN([C@H](C)CO)C(=O)c2cccc(NC(=O)c3ccncc3)c2O[C@H]1CN(C)Cc1ccc2c(c1)OCO2`, the compound was classed as inactive. As to `C[C@H]1CN([C@@H](C)CO)C(=O)c2cccc(NC(=O)c3ccncc3)c2O[C@@H]1CN(C)Cc1ccc(C(=O)Nc2ccccc2N)cc1`, the compound was classed as inactive. Regarding `C[C@@H]1CN([C@@H](C)CO)C(=O)c2cccc(NC(=O)c3ccncc3)c2O[C@H]1CN(C)Cc1cccc(Cl)c1`, the compound was classed as inactive. Turning to `CC(C)N1C[C@H](C)[C@@H](CN(C)Cc2ccc(Oc3ccccc3)cc2)Oc2c(NC(=O)c3ccccc3)cccc2C1=O`, the outcome was inactive. For the compound `COc1ccc(CN(C)C[C@H]2Oc3c(NC(=O)c4ccncc4)cccc3C(=O)N([C@@H](C)CO)C[C@@H]2C)cc1`, the call was inactive. Regarding `C[C@@H]1CN([C@@H](C)CO)C(=O)c2cccc(NC(=O)c3ccncc3)c2O[C@H]1CN(C)Cc1ccncc1`, the result was inactive. With `CC(C)N1C[C@H](C)[C@@H](CN(C)Cc2ccc(Oc3ccccc3)cc2)Oc2c(NC(=O)c3cccnc3)cccc2C1=O` the entry was “inactive”. For `CC(C)N1C[C@H](C)[C@@H](CN(C)C(=O)OC(C)(C)C)Oc2c(C(=O)Nc3ccncc3)cccc2C1=O` the value was “inactive”; for `C[C@@H]1CN([C@@H](C)CO)C(=O)c2cccc(NC(=O)c3ccncc3)c2O[C@@H]1CN(C)Cc1ccc(Oc2ccccc2)cc1`, “inactive”.

As for `C[C@H]1CN([C@@H](C)CO)C(=O)c2cccc(NC(=O)c3ccncc3)c2O[C@@H]1CN(C)Cc1ccccc1`, the result was inactive. With `CNC[C@H]1Oc2c(NC(=O)c3ccccc3)cccc2C(=O)N(C(C)C)C[C@@H]1C` the entry was “inactive”; with `CC(C)N1C[C@H](C)[C@@H](CN(C)Cc2ccccc2)Oc2c(NC(=O)c3ccncc3)cccc2C1=O`, “inactive”.

For `C[C@H]1CN([C@@H](C)CO)C(=O)c2cccc(NC(=O)c3ccncc3)c2O[C@@H]1CN(C)Cc1ccc2c(c1)OCO2`, the outcome was inactive.

In the case of `CCCn1ncc(CN(C)C[C@H]2Oc3c(NC(=O)c4ccncc4)cccc3C(=O)N(C(C)C)C[C@@H]2C)c1C`, the compound was classed as inactive. For `CC(C)N(C)C(=O)c1cccc(NC(=O)c2ccncc2)c1OCCCN(C)Cc1ccc(Cl)cc1` the value was “inactive”. For the compound `CC(C)N1C[C@H](C)[C@@H](CN(C)C(=O)OC(C)(C)C)Oc2c(NC(=O)c3cccnc3)cccc2C1=O`, the compound was classed as inactive. Turning to `CC(C)N1C[C@@H](C)[C@H](CN(C)Cc2ccc(Oc3ccccc3)cc2)Oc2c(cccc2N(C)C(=O)c2ccncc2)C1=O`, the result was inactive.

Take `CC(C)N1C[C@H](C)[C@@H](CN(C)C(=O)OC(C)(C)C)Oc2c(NC(=O)c3ccncc3)cccc2C1=O`: the outcome was inactive. For `CC(C)N1C[C@H](C)[C@@H](CN(C)C(=O)OC(C)(C)C)Oc2c(NC(=O)c3ccccn3)cccc2C1=O` the value was “inactive”; for `C[C@H]1CN([C@@H](C)CO)C(=O)c2cccc(NC(=O)c3ccncc3)c2O[C@@H]1CN(C)Cc1ccc(C(F)(F)F)cc1`, “inactive”; for `CC(C)N1C[C@H](C)[C@@H](CN(C)Cc2cccc(Cl)c2)Oc2c(NC(=O)c3ccncc3)cccc2C1=O`, “inactive”. With `CC(C)N1C[C@H](C)[C@@H](CN(C)C(=O)OC(C)(C)C)Oc2c(C(=O)O)cccc2C1=O`, the outcome was inactive. With `C[C@H]1CN([C@@H](C)CO)C(=O)c2cccc(NC(=O)c3ccncc3)c2O[C@@H]1CN(C)Cc1ccc(C(=O)O)cc1` the entry was “inactive”.

With `CC(C)N(C)C(=O)c1cccc(NC(=O)c2ccncc2)c1OCCCN(C)C(=O)OC(C)(C)C`, the compound was classed as inactive. For the compound `CNC[C@@H]1Oc2c(NC(=O)c3ccncc3)cccc2C(=O)N(C(C)C)C[C@H]1C`, the outcome was inactive.

`CC(C)N1C[C@H](C)[C@@H](CN(C)CC2CCOCC2)Oc2c(NC(=O)c3ccncc3)cccc2C1=O`: the call was inactive. For `CC(C)N1C[C@H](C)[C@@H](CN(C)Cc2ccc(Oc3ccccc3)cc2)Oc2c(NC(=O)c3ccccn3)cccc2C1=O` the value was “inactive”.
